Measured values from PubChem BioAssay (NCI).
Compounds without any hit were thinned out: in the full panel of roughly 79,000, 15% have a hit. A number with no mark means an inactive call. The source made the active and inactive calls. No stated cut-off is given here; in the data, active means growth inhibition above about 70%; inactive means the rest.

Assays:
[1] = NCI Yeast Anticancer Drug Screen. Data for the rad50 strain (AID 155);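 further: 0% = growth of vehicle-only cultures of the same strain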; details: S. cerevisiae rad50 strain growth inhibition; at 50.0 µM; hits give high values
Procedure, shortened: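 Genetically altered yeast (DNA repair pathway); compound treatment; growth inhibition vs vehicle ctrl.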

[2] = NCI Yeast Anticancer Drug Screen. Data for the mec2-1 strain (AID 157); details: S. cerevisiae mec2-1 strain, at 50.0 µM, hits give high values
Procedure, shortened: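 Cells of the genetically defined mec2-1 yeast strain are incubated with test compound. Inhibition of growth is calculated against vehicle-treated controls.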

[3] = NCI Yeast Anticancer Drug Screen. Data for the sgs1 mgt1 strain (AID 161);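 further: 0% = growth of cultures given vehicle only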; details: S. cerevisiae sgs1 mgt1 strain, at 50.0 µM, hits give high values
Procedure, shortened: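 Mutant yeast exposed to compound; growth scored against vehicle-only wells.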

[4] = NCI Yeast Anticancer Drug Screen. Data for the cln2 rad14 strain (AID 165);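 further: 0% = growth equal to vehicle treated cultures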; details: S. cerevisiae cln2 rad14 strain, at 50.0 µM, hits give high values
Procedure, shortened: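 The screen exposed genetically defined yeast (cln2 rad14) to test compounds and scored growth inhibition relative to vehicle-treated controls.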

[5] = NCI Yeast Anticancer Drug Screen. Data for the bub3 strain (AID 167); details: S. cerevisiae bub3 mutant strain, at 50.0 µM, hits give high values
Procedure, shortened: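 Yeast carrying a defined mutation is treated with each compound, and growth is compared with that of vehicle-exposed cells to give inhibition.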

[6] = NCI Yeast Anticancer Drug Screen. Data for the mlh1 rad18 strain (AID 175); details: S. cerevisiae mlh1 rad18 strain growth inhibition; at 50.0 µM; hits give high values
Procedure, shortened: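 Compound-treated yeast growth, normalised to vehicle controls. Strain bears defined DNA repair mutations.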

SMILES	growth inhibition [1]	growth inhibition [2]	growth inhibition [3]	growth inhibition [4]	growth inhibition [5]	growth inhibition [6]
CCOC(=O)/C(O)=C/c1nc2ccccc2nc1C	18.8%	5.65%	8.9%	-6%	-17.3%	14.7%
CCCN1C(=O)c2cc(=O)[nH]c(O)c2C1C (configuration not stated)	-14.2%	-10.9%	-8.75%	9%	-13.3%	0.4%
COC1=CC(=C(C#N)C(=Nc2ccccc2)SC)C=C(OC)C1=O	34.1%	19.1%	48.9%	15.3%	20.6%	43.6%
COC(=O)C(C(=O)C(=O)Nc1ccc(C)cc1C)c1nc2ccc([N+](=O)[O-])cc2[nH]c1=O (configuration not stated)	9.05%	-1.7%	4.05%	7.95%	4.2%	6.65%
CC(=S)NC(O)C(=O)c1ccccc1 (configuration not stated)	9.85%	12.8%	45%	8.6%	45.2%	6.45%
COc1cccc(/C=C\c2ccc(O)cc2)c1	87% (active)	91% (active)	92% (active)	92% (active)	91.2% (active)	91.5% (active)
O=C(O)CCNc1ccccc1C(=O)O	-8.4%	-15.2%	-13.9%	-9.6%	-40.8%	-0.25%
Cc1n[nH]c(=O)n1-c1cccnc1	-0.7%	1.5%	-9%	-12.3%	3.55%	3.6%
N#CCCN(CCC#N)c1ccc(/C=C2\N=C(c3cc([N+](=O)[O-])ccc3Cl)N(NC(=O)CC(=O)Nc3ccccc3Cl)C2=O)cc1	-31%	-28.1%	-13.8%	2.5%	1.65%	-18.3%
O=C(NNS(=O)(=O)c1ccccc1)c1cccc([N+](=O)[O-])c1	-0.95%	-18.8%	7.25%	8.2%	5%	-11.4%
CC1(C)OC2COC3OC(C)(C)OC3(CO)C2O1 (configuration not stated)	-1.7%	-17.8%	-6.1%	-4.9%	20.5%	5.15%
COc1ccc(C2C(Cl)C(=O)N2NC(=O)Cc2ccccc2)cc1 (configuration not stated)	-10.6%	-11.9%	-7.3%	8.95%	-10.9%	12.6%
CC12CCC(=O)C=C1CCC1C2CCC2(C)C(C(=O)Cn3c(=O)cc[nH]c3=O)CCC12 (configuration not stated)	1.2%	-3.7%	-0.5%	15.8%	-1.35%	1.85%
CCN(CC)CCCNc1ncc(C)c2[nH]c3ccncc3c12	2.9%	22.6%	0.4%	-9.1%	-0.25%	12.1%
CN(C)N1C(=O)c2ccccc2NC1c1ccccc1 (configuration not stated)	-19.2%	-1.35%	29.6%	2%	18.9%	5.15%
N#C/C(=C\c1ccccc1Cl)C(N)=S	10.6%	11.2%	1.15%	8%	-27.4%	6.05%
CC1=NN(C(=O)CC(=O)Nc2cccc(Cl)c2)C(=O)C1N=Nc1ccc(C(=O)O)cc1 (configuration not stated)	-3.25%	1.35%	6.1%	-25%	-3.2%	6.55%
O=[N+]([O-])c1ccc(NC(=S)Nc2ccc([N+](=O)[O-])cc2)cc1	5.05%	-17.6%	-1.1%	-25.8%	5.7%	2.75%
Clc1ccc(C=NC23CC4CC(CC(C4)C2)C3)cc1Cl	-19.1%	-24.1%	-16.2%	17.6%	7.55%	12%

SMILES	growth inhibition [1]	growth inhibition [2]	growth inhibition [3]	growth inhibition [4]	growth inhibition [5]	growth inhibition [6]
O=C(Nc1ccc(Cl)cc1)c1ccc(C(=O)Nc2ccc(Cl)cc2)cc1	-12.9%	-26.4%	-20.1%	5.35%	-6.4%	-24.9%
NCCNC(c1ccccc1)C(O)c1ccccc1 (configuration not stated)	-8.7%	-0.7%	-1.25%	-33.9%	-41.2%	-4.25%
COc1cc(C(=O)O)c(I)c(OC)c1OC	-10.9%	-5.85%	-6.25%	-4.85%	3.6%	-9.65%
O=C(O)C(CCC1CCC=CCC1)C(=O)O	-13.8%	-6.7%	-9.25%	-2.45%	5.6%	-7.05%
CCN(CC)CCSSCCN(CC)CC	-9%	3.7%	-7.05%	-15.2%	2.35%	5.3%
NS(=O)(=O)c1ccc(NO)cc1	-16.1%	-7.45%	6.3%	-15.2%	6.9%	9.85%
OC1c2ccccc2-c2ccc(N(Cc3ccccc3)Cc3ccccc3)cc21 (configuration not stated)	6.95%	11.4%	3.75%	30.8%	-9%	23.8%
CCCN1C(=O)c2cc(=O)n(Cc3ccccc3)c(O)c2C1C (configuration not stated)	6.95%	33%	4.7%	8.4%	-9.45%	13.8%
O=C1CS(=O)(=O)C2(CCCCC2)C(=O)N1	-15.1%	-5.65%	-12.2%	-42.1%	-3.2%	-27.6%
CC1(C)O[C@@H]2[C@@H](COC(=O)c3ccccc3)C[C@@H](C#N)[C@@H]2O1	4.05%	-0.85%	-25.6%	24.9%	38.9%	-11.2%
Cn1c2ccccc2c(=S)c2cc(NC(=O)CCCCC(=O)Nc3ccc4c(c3)c(=S)c3ccccc3n4C)ccc21	32.2%	22.9%	22.4%	23.5%	-4.1%	23.9%
CCCCCCCCCCCCOP(=O)(CC(=O)NCc1cc(C(C)(C)C)c(O)c(C(C)(C)C)c1)OCCCCCCCCCCCC	-1.55%	3.3%	21.9%	-7.3%	-2.9%	-9.9%
COc1ccc2c(c1O)C1(CCN(C)C)CC(=O)CCC1C=C2 (configuration not stated)	13.2%	-11.5%	9.55%	6.2%	25.5%	12.4%
COc1cc(OC)c(C(C)=O)c(O)c1OC	2.75%	1.05%	10.9%	10.6%	11.1%	15.2%
COc1cc([N+](=O)[O-])c(OC)cc1N	2.45%	-8.3%	-13.1%	-27.4%	-27.4%	27.6%
O=C(O)CCC1COc2ccccc2O1 (configuration not stated)	-12.2%	-8.35%	0.8%	-9.5%	-14%	-9.35%
CCc1ccc(N=Nc2c(F)c(F)c(N(C)C)c(F)c2F)cc1	-2.4%	7.7%	6.85%	4.1%	1.05%	-1.25%
Brc1ccc2noc(-c3ccccc3)c2c1	29.4%	2.25%	31.6%	-1.6%	9.95%	16.9%
